# In the supplement of paper PMC6607015:
# Where a name gives a salt, the structure may show the parent alone.
# System: A431
# Test: LBPA endosome anti-LBPA integrated intensity (sum per cell), Z-score; higher = more LBPA staining
# Details: compound concentration in added solution (µM; 5 µl added to 20 µl cells): 10; 18 h
# Outline: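 In duplicate 384-well imaging plates, 3,500 HeLa MZ or A431 cells in 20 µl per well were seeded onto 5 µl of 10 µM compound solution. The cells were incubated for 18 h, fixed in 4% PFA and stained with 6C4 anti-LBPA antibody, filipin, propidium iodide and CellTracker green before four 20× images were acquired per well. Values are AcuityXpress-normalised Z-scores of per-cell integrated LBPA or filipin intensity, obtained by MetaXpress segmentation over the whole cell or in LBPA endosomes.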
row,SMILES,LBPA endosome anti-LBPA integrated intensity (z-score)
1,C[N+]1(C)[C@@H]2CC[C@H]1C[C@@H](OC(=O)C(CO)c1ccccc1)C2 (some centres not stated) [Methylatropine nitrate],-0.382
2,COc1ccc(C(=O)N2CCCC2=O)cc1 [Aniracetam],-0.475
3,CC(C)c1c(CN(C)C(C)Cc2ccccc2)n(C)n(-c2ccccc2)c1=O (configuration not stated) [Famprofazone],-0.355
4,"CC(=O)OCC1=C(C(=O)O)N2C(=O)[C@@H](N)[C@H]2SC1 [Cephalosporanic acid, 7-amino]",-0.605
5,O=P1(N(CCCl)CCCl)NCCCO1 (configuration not stated) [Cyclophosphamide],-0.0725
6,C#CCN(C)[C@H](C)Cc1ccccc1 [Selegiline hydrochloride],-0.688
7,CC(=O)[C@H]1CC[C@H]2[C@@H]3CC[C@H]4C[C@H](O)CC[C@]4(C)[C@H]3C(=O)C[C@]12C [Alfaxalone],1.82
8,Cc1cc(C(C#N)c2ccc(Cl)cc2)c(Cl)cc1NC(=O)c1cc(I)cc(I)c1O (configuration not stated) [Closantel],-0.54
9,C[C@]12C[C@H]3S[C@H]3C[C@@H]1CC[C@@H]1[C@@H]2CC[C@]2(C)[C@@H](O)CC[C@@H]12 [Epitiostanol],-0.387
10,C=CCC1(CC(C)C)C(=O)NC(=O)NC1=O [Butalbital],-0.477
11,O=C([O-])c1ccccc1-c1c2cc(Br)c(=O)cc-2oc2[c]([Hg+])c([O-])c(Br)cc12.[Na+].[Na+].[OH-] [Merbromin],-0.53
12,C#C[C@]1(O)CC[C@H]2[C@@H]3CCC4=CC(=O)CCC4=C3C=C[C@@]21CC [Gestrinone],-0.489
13,CNC(C)(C)Cc1ccccc1 [Mephentermine hemisulfate],-0.473
14,C1CCc2nnnn2CC1 [Pentylenetetrazole],-0.641
15,Clc1ccc(C(OCCN2CCCCC2)c2ccccc2)cc1 (configuration not stated) [Cloperastine hydrochloride],3.12
16,CN1[C@@H]2C[C@@H](OC(=O)[C@H](CO)c3ccccc3)C[C@H]1[C@@H]1O[C@@H]12 [Scopolamine hydrochloride],-0.422

row,SMILES,LBPA endosome anti-LBPA integrated intensity (z-score)
1,CC(Cc1ccc(O)cc1)NCC(O)c1cc(O)cc(O)c1 (configuration not stated) [Fenoterol hydrobromide],-0.386
2,COc1ccc2c(c1)[C@]13CCCC[C@@H]1[C@H](C2)N(C)CC3 [Dextromethorphan hydrobromide monohydrate],-0.375
3,CN1[C@@H]2CC[C@H]1C[C@@H](OC(=O)C(CO)c1ccccc1)C2 (some centres not stated) [Atropine sulfate monohydrate],-0.568
4,CC(=O)O[C@H]1CC[C@@]2(C)C(=CC[C@@H]3[C@@H]2CC[C@]2(C)C(=O)CC[C@@H]32)C1 [Dehydroisoandosterone 3-acetate],-0.242
5,O=c1[nH]oc2c1CCNC2 [THIP Hydrochloride],-0.526
6,O=C(CCCN1CCC(n2c(=O)[nH]c3ccccc32)CC1)c1ccc(F)cc1 [Benperidol],2.05
7,CC1OC(OC2/C=C/C=C/C=C/C=C/CC/C=C/C=C/[C@H](C)[C@@H](O)[C@@H](C)[C@H](C)OC(=O)CC(O)CC(O)CC(O)CCC(O)C(O)C[C@]3(O)CC(O)C(C(=O)O)C(C2)O3)C(O)C(N)C1O (some centres not stated) [Nystatine],-0.00963
8,CCNC1(c2cccs2)CCCCC1=O (configuration not stated) [Tiletamine hydrochloride],-0.499
9,C=C(C)[C@@H]1[C@H]2OC(=O)[C@@H]1[C@]1(O)C[C@H]3O[C@]34C(=O)O[C@H]2[C@]14C [Picrotoxinin],-0.582
10,CC(C)C[C@H]1C(=O)N2CCC[C@H]2[C@]2(O)O[C@](NC(=O)[C@@H]3C=C4c5cccc6[nH]c(Br)c(c56)C[C@H]4N(C)C3)(C(C)C)C(=O)N12 [Bromocryptine mesylate],0.99
11,CCC1(C)CC(=O)NC(=O)C1 [Bemegride],-0.67
12,C[C@]12CC[C@H](O)C[C@@H]1CC[C@@H]1[C@@H]2CC[C@]2(C)C(=O)CC[C@@H]12 [Epiandrosterone],1.56
13,N[C@@H]1C[C@H]1c1ccccc1 [Tranylcypromine hydrochloride],-0.505
14,CCCCCC[C@H]1C(=O)O[C@H](C)[C@H](NC(=O)c2cccc(NC=O)c2O)C(=O)O[C@@H](C)[C@@H]1OC(=O)CC(C)C [Antimycin A],-0.868
15,CC(C)CC(N(C)C)C1(c2ccc(Cl)cc2)CCC1 (configuration not stated) [Sibutramine HCl],-0.608
16,CCC(C)C1O[C@]2(C=C[C@@H]1C)C[C@@H]1CC(C/C=C(\C)[C@@H](OC3C[C@H](OC)[C@@H](OC4C[C@H](OC)[C@@H](O)[C@H](C)O4)[C@H](C)O3)[C@@H](C)/C=C/C=C3\COC4[C@H](O)C(C)=CC(C(=O)O1)[C@]34O)O2 (some centres not stated) [Avermectin B1a],-0.178
